Measured values reported in PubChem BioAssay AID602156 (GNF / Scripps Winzeler lab, 2011).
Among all 5,700 compounds or so, about 280 (4.9%) were called active. The rule behind the calls is not given here. These entries were drawn from the full list.

Test: Plasmodium liver-stage growth inhibition, dose response, imaging, Malaria Box, P. yoelii, HepG2-A16-CD81EGFP (AID 602156)
Conditions: P. yoelii liver stage in HepG2-A16-CD81EGFP

outcome, inactive:
COc1ccccc1N1CCN(Cc2cc(C(C)C)c(C)cc2O)CC1
N#CN=C(N)c1sc(Nc2ccccc2)nc1N
CC1[C@H]2NC[C@H](C)C[C@]2(O)O[C@@H]2C[C@H]3[C@@H]4CC[C@H]5C[C@@H](N)CC[C@]5(C)C4CC[C@]3(C)[C@@H]12 (some centres undefined)
O=C(Nc1ccc(Cl)c(Cl)c1)Nc1ccc(Cl)c(Cl)c1
N=c1c2c(n(Cc3ccc(Cl)c(Cl)c3)c3c1CCC3)CCCC2
COc1ccc(C2CC(=O)C3=C(C2)NC(C)=C(C(=O)OC2CCCC2)C3c2ccccc2)cc1 (centres undefined)
COCCSc1nc2sc3c(c2c(=O)n1-c1ccc(OC)cc1)CCN(C)C3
Cc1ccc2nc3c(c(Nc4ccc(N(C)C)cc4)c2c1)CCC3
Cc1ccc(-c2nc3cc(NC(=O)c4ccc([N+](=O)[O-])o4)ccc3o2)cc1Br
Nc1cc(C(=O)Nc2cccc(C3=NCCN3)c2)ccc1C(=O)Nc1cccc(C2=NCCN2)c1
CCCCCC1CCCc2c1[nH]c1cc(Cl)ccc1c2=O (centres undefined)
O=C(NCc1ccccc1)c1cnc(NCCCN2CCCC2)nc1NCCc1ccccc1
CC(C)c1ccc(C=CC(=O)NCc2ccco2)cc1
CCc1c(C)nc(SCC(=O)NNC(C)=O)[nH]c1=O
FC(F)(F)c1cccc(-c2nc3c(s2)CN(C2CCCC2)CC3)c1
Cc1c(/C=C2\SC(=Nc3ccccc3F)N(C3CCCCC3)C2=O)c2ccccc2n1CC(N)=O
Clc1ccc(-c2nc3ncc(Cl)cc3[nH]2)cc1
COc1cccc(-c2ccc(O)c(CN3CCC(C)CC3)c2)n1
Clc1ccc(Nc2nc(NCc3ccco3)c3ccccc3n2)cc1
CCOC(=O)c1sc(NC(=O)CSc2nnc(CNC(=O)COc3ccc(Cl)cc3)n2C)c(C(=O)OCC)c1C
COc1ccc(N=C(C)C2=C(O)c3ccccc3C2=O)c(OC)c1
CN(C)c1ccc(/C=C/C=C/c2cc[n+](C)cc2)cc1
CCCCCCCCCCOC(=O)Cn1c(C)[n+](C)c2ccccc21
COCCn1nnnc1C(c1cc2cc3c(cc2[nH]c1=O)OCCO3)N1CCC(O)CC1 (centres undefined)
COc1cc2nc(NCc3ccccn3)n3nc(-c4ccccc4)nc3c2cc1OC
CCN1C(=S)NC2c3cc(C)ccc3OC13CCCC23 (centres undefined)
Cc1ccc(NC(=O)CCCCC(=O)Nc2ccc(C)c(Br)c2)cc1Br
C#CC(C)(C)NC(=O)c1ccc(-c2ccc(CC)cc2)cc1
CCC(c1nc2ccccc2c(=O)n1-c1cccc(C)c1)N(CCc1ccccc1)C(=O)Nc1c(C(C)C)cccc1C(C)C (centres undefined)
CCC(c1nc2ccccc2c(=O)n1-c1cccc(C)c1)N(Cc1ccccc1)C(=O)Nc1c(C(C)C)cccc1C(C)C (centres undefined)
CCCNC(=O)c1ccc(OC2CCN(CC(c3ccccc3)c3ccccc3)CC2)c(OC)c1
COCCNC(=O)c1ccc(OC2CCN(CC(c3ccccc3)c3ccccc3)CC2)c(OC)c1
COc1ccc(SC2CCN(C3CCOCC3)CC2)cc1
CCCCC(CC)C(=O)N(C)CCCNc1ccnc2cc(Cl)ccc12 (centres undefined)
O=C(NCC1CCCO1)c1cnc(NCCCn2ccnc2)nc1NCCc1ccccc1 (centres undefined)
Cc1cc(C)nc(N=C(N)Nc2ccccc2O)n1
Oc1ccc(-c2nc3ccccc3s2)cc1CN1CCCCC1
O=C1CSC(=S)N1c1cccc(Cl)c1
CC[C@@H]1CCC[C@H](C)CC[C@@H](O[C@@H]2O[C@@H](C)[C@@H](O)[C@@H](N)[C@H]2O)[C@H](CC)CCCNC1=O
CN(CCCNc1nc2ccccc2c2nc(-c3cccnc3)nn12)Cc1ccccc1
O=C(Cc1ccccc1)NCc1ccc(Nc2c(-c3cccnc3)nc3ccccn23)cc1
CCCCCCCSc1c(O)c2ccc(Cl)cc2[nH]c1=O
COc1ccc(Nc2ncnc3[nH]c(-c4cccc([N+](=O)[O-])c4)cc23)cc1
C1CCC(CN2CCc3nc(N4CCCCC4)sc3C2)CC1
CC(=O)N(C1=C(N(C)C)C(=O)c2ccccc2C1=O)c1cccc(O)c1
Oc1ccc(Br)cc1C=NNc1nc2ccccc2[nH]1
CCCOC(=O)C1=C(C)NC2=C(C(=O)CC(c3ccc(OC)c(OC)c3)C2)C1c1ccccc1C (centres undefined)
CN(C=Cc1sc2ccc3ccccc3c2[n+]1C)c1ccccc1
Oc1ccc(-c2cncnc2)cc1CNC1CCN(Cc2ccccc2)CC1
CC(C)CN(CC(=O)N1CCC(Nc2nsc3ccccc23)C1)S(C)(=O)=O (centres undefined)
COc1ccc2[nH]c(-c3ccccc3)cc(=O)c2c1
COc1ccc(Nc2nc(Nc3ccc(OC)cc3)c3ccccc3n2)cc1
CC(=O)Nc1ccc(C2NC(=O)NC3=Nc4ccccc4SC(c4ccccc4)=C32)cc1 (centres undefined)
Cc1cccc(CSc2nnc(C(Cc3ccccc3)NC(=O)C3CCCCC3)n2-c2ccc(Cl)cc2Cl)c1 (centres undefined)
Cc1cc(Nc2ccc(C)c(F)c2)n2nc(C)nc2n1
CCN1CCN(c2nc3ccccn3c(=O)c2C=C2SC(=S)N(C(C)C)C2=O)CC1
CCOc1ccccc1C=NNc1nc(Nc2ccccc2)nc(Nc2ccccc2)n1
Cc1cc(C)nc(NNc2c([N+](=O)[O-])cccc2[N+](=O)[O-])n1
O=c1c(NCc2ccco2)nc2cc(Cl)ccc2n1CCNc1ncc(C(F)(F)F)cc1Cl
Cn1c(=O)n(C)c2cc(NC(=O)CCl)ccc21
Oc1ccccc1-c1nc2ncccn2c1Nc1cccc(C(F)(F)F)c1
Cc1cc2cc3c(cc2c(C)n1)c1ccccc1n3C
Cc1ccc(N=C2NC(=O)C(=Cc3ccc(N(C)C)cc3)S2)cc1
c1ccc(CN2CCC(NCc3c[nH]c4ccccc34)CC2)cc1
Cc1ccccc1S(=O)Cc1ccc(C(=O)N2CCN(c3ccccn3)CC2)o1 (centres undefined)
CCN1C(=Cc2ccc3cc(C)ccc3[n+]2C)C=Cc2cc(C)ccc21
O=C(NCc1ccccc1)c1cnc(NCCCn2ccnc2)nc1NCCc1ccccc1
N#Cc1ccccc1Cn1nc(-c2cccnc2)oc1=O
Clc1ccc(-c2c[n+](Cc3ccc(Cl)c(Cl)c3)c3n2CCC3)cc1
c1ccc(Cn2c(N=Nc3c(Nc4ccccc4)ccc4ccccc34)nc3ccccc32)cc1
COC(=O)c1c(-c2c(F)cccc2Cl)noc1/C=C/Nc1ccccc1
CCCN(CCC)C(=O)Cn1ccc(=N)c2ccccc21
O=C1N(Cc2cc3ccccc3s2)CC2CN(Cc3ccoc3)CCN12 (centres undefined)
O=C1N(Cc2cc3ccccc3s2)CC2CN(Cc3ccccc3)CCN12 (centres undefined)
